Assay outcomes as filed in PubChem.
PKA kinase inh: inhibitors of human PKA kinase activity, primary screen, biochemical, ATP-depletion luminescence, Kemptide substrate | 65,000 compounds, 0.1% hits | inhibition, % at 6 µM | AID 524, 2006 | PKA Kemptide phosphorylation, Kinase-Glo ATP luminescence;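 active means inhibition above the screen-wide mean inhibition plus 3 SD, cut at about 21% in these data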
ROCK2 blocker: inhibitors of human ROCK2 kinase, primary screen, biochemical, high-throughput, luminescence; purified ROCK2, Kinase-Glo ATP depletion luminescence; inhibition, % at 6 µM; 60,000 compounds, 0.35% hits; AID 604, 2007;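 active means inhibition above the screen-wide mean inhibition plus 3 SD, cut at about 18% in these data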;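 further: plate controls were DMSO wells for no effect and Y-27632 control wells after no-enzyme background subtraction for full effect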
hDAT+cocaine: changed hDAT dopamine uptake under cocaine IC80, either direction, primary screen, cocaine antagonist project, cell-based, LLC-PK1 hDAT, [14C]-dopamine uptake, MLSMR | LLC-PK1 hDAT cells, [14C]-dopamine uptake with cocaine IC80; actives deviate in either direction | 110,000 compounds, 1.3% hits | AID 449768, 2010 | B-score at 10 µM;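 active means Z score or B-score, a plate-position-corrected score, falls beyond the plate's 99.7% confidence bounds, in either direction; inactive means both scores lie inside the 99.7% bounds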;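 further: scored against the spread of the other compound wells on the same plate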
Target sequence (Q01959 whole entry, looked up): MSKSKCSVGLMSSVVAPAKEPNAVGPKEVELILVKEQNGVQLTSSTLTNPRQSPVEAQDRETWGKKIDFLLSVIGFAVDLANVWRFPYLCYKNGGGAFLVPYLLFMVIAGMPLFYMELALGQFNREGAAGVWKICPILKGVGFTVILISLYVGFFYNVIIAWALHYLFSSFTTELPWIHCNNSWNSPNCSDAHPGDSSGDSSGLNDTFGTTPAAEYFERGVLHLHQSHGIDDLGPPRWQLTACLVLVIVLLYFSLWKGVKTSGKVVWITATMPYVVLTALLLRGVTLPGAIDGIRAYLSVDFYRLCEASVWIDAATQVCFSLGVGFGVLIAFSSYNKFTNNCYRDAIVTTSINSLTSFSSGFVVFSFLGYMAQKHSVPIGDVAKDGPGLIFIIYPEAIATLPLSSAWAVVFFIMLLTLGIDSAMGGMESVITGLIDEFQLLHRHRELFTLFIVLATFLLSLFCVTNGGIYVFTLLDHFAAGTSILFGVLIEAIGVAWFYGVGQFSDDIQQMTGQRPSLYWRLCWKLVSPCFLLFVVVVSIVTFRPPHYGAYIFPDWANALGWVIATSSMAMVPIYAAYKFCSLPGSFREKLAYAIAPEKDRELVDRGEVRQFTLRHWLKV
JNK3 inh: JNK3 kinase activity inhibitors, primary screen, biochemical, human, purified enzyme; HTS; inhibition, % at 8 µM; 60,000 compounds, 0.61% hits; in the data active means inhibition above about 17%;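 further: 0% = DMSO and 100% = reference inhibitor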
D1 allo mod: D1 CRE-luciferase signal change, two-sided – cell-based, HEK293 D1, dopamine EC30, D1 allosteric modulator project, primary screen. D(1A) dopamine receptor (Homo sapiens), P21728. dopamine EC30 potentiation; actives deviate in either direction. B-score at 10 µM. 58,000 compounds, 5.9% hits. AID 641, 2007;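 active means luminescence count or its row- and column-corrected plate score outside the 99.7% band of the plate's sample wells, on either side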
An asterisk follows results filed as active; x = no result shown; ! = repeats disagree. This excerpt belongs to a sample that is enriched for hits.

SMILES	PKA kinase inh	ROCK2 blocker	hDAT+cocaine	JNK3 inh	D1 allo mod
Cc1ccc(OCc2nc(-c3ccccn3)no2)c(Br)c1	8	2	1.4	-1	-5.7*
c1ccc(N2CCN(c3nc(NCc4ccco4)c4ccccc4n3)CC2)cc1	6	3	-1.4	-2	x
C=CCNc1cccc(Br)c1	x	x	0.23	x	x
O=C(O)CSc1ccc2ccccc2n1	6	4	0.15	18*	-0.049
CC1CCCN(c2nc3c(c(=O)[nH]c(=O)n3C)n2CCSc2nc3ccccc3o2)C1 (configuration not stated)	5	1	0.25	4	x
Cc1ccc(N2CC(C(=O)Nc3nccs3)CC2=O)cc1 (configuration not stated)	6	1	0.037	4	-7.4*
CCOC(=O)c1c(-c2ccccc2)oc2ccc(O)c(CN3CCOCC3)c12	4	6	0.52	-1	0.48
CCCCCCC(=O)N1CCC(c2nc3c(nnn3Cc3ccccc3Cl)c(=O)[nH]2)CC1	1	4	0.5	-2	-1.6
CCC(Sc1nc2ccccc2c(=O)n1CC1CCCO1)C(=O)NCc1cccnc1 (configuration not stated)	0	x	0.34	x	0.078
CC(c1ccccc1)N1CCn2c(nc3cc(NC(=O)c4cccs4)ccc32)C1 (configuration not stated)	x	x	2.7*	x	x
O=C1CCC(C(=O)O)(c2ccccc2)C1 (configuration not stated)	4	0	0.094	0	-1
N=c1c2c(n(Cc3ccc(Cl)cc3)c3c1CCC3)CCC2	-2	-3	-6.7*	0	-3.5
CCN1C(=O)c2cccc3c(S(=O)(=O)Nc4ccccc4)ccc1c23	x	x	-0.56	x	x
COc1ccc(/C(N)=N/OC(=O)CSc2ccccc2)cc1OC	x	x	-0.34	x	x
CCOc1ccc2nc3ccc4[nH]onc4c3c2c1	35*	17	0.24	0	-1.3
O=C1OCCC1Sc1nnc(-c2ccc3c(c2)OCO3)n1-c1ccccc1 (configuration not stated)	5	0	0.53	-4	-3.8*
COCc1cc(=O)[nH]c2cc(NC(=O)C(C)(C)CCl)c(C)cc12	x	x	-7.8*	x	x
Cc1nc(SC2CCOC2=O)c2c(C)c(C)sc2n1 (configuration not stated)	x	x	-0.49	x	x
N=c1n(CCN2CCOCC2)c2ccccc2n1CC(O)COc1ccccc1 (configuration not stated)	5	8	0.12	-1	-2.1
COc1ccc(NC(=O)c2ccccc2NC(=O)NC2CCCCC2)cc1	x	x	0.31	x	x
Cc1ccccc1-c1nc2ccccc2c(=O)n1/N=C/c1ccccc1[N+](=O)[O-]	x	x	1.1*	x	x
Cc1cccc(NC(=O)CNc2cc(C)ccc2C)c1	8	x	0.24	x	x
CC(C)Oc1ccc(Cc2c(O)nc(NCCCN(C)C)[nH]c2=O)cc1	0	-1	-0.25	1	0.05
CC(C)(C)N1CC2([N+](=O)[O-])CN(C(C)(C)C)CC([N+](=O)[O-])(C1)C2	x	x	-1.3	x	x
Cc1ccccc1Nc1nc(-c2sc(NC(=O)c3cccc(Cl)c3)nc2C)cs1	x	x	1.7*	x	x
SMILES	PKA kinase inh	ROCK2 blocker	hDAT+cocaine	JNK3 inh	D1 allo mod
COc1ccc(-c2nnc(NC(=O)c3ccc(S(=O)(=O)N4CCc5ccccc5C4)cc3)o2)cc1	2	-1	x	14	0.68
CCn1c(=O)cc(SCC(=O)NCCCN2CCN(c3ccccc3F)CC2)c2ccccc21	5	0	0.28	0	-3.5*
CC(SC1CCCC1)C(=O)NC(C)(C#N)C(C)C (configuration not stated)	0	2	-0.026	-1	-2.1*
CCCCOc1ccc(C(=O)Nc2cccc(C)n2)cc1	-3	-4	x	-5	-2.6
O=C(Nc1cccc(S(=O)(=O)N2CCOCC2)c1)c1ccco1	x	x	-1.2	x	x
CCCn1nc2cc(C(=O)NC3CCc4ccccc43)ccc2c1OCC (configuration not stated)	x	x	2.3*	x	x
O=C(c1cc(-c2cccc(O)c2)on1)N1CCOCC1	-7	-1	-0.35	6	-5*
COc1ccccc1N1CCN(CC(=O)Nc2cc(C)nn2-c2nc(C)cc(C)n2)CC1	7	x	x	x	4.8*
Cc1nc(-c2cccc(NC(=O)c3cccs3)c2)cs1	x	x	3.2*	x	x
COc1ccccc1C1CC(=O)Nc2cc3c(cc21)OCCO3 (configuration not stated)	-2	-1	0.65	0	-2
COc1cc(N2CCOCC2)ncn1	3	5	-0.89	2	-0.027
Cc1nc2oc3c(NCc4ccccn4)ncnc3c2c2c1COC(C)(C)C2	8	6	1.1	7	12*
COC(=O)c1sc2ccccc2c1N	2	8	-0.13	5	2.8
c1coc(CNc2nc(N3CCCCC3)nc3ccccc23)c1	10	3	-0.04	1	-3.7*
CCOC(=O)c1sc(N(C)C)nc1-c1ccccc1	x	x	-0.31	x	x
COC(=O)c1cc(=O)n(CCc2ccccc2F)c(=Nc2ccc(F)c(Cl)c2)s1	x	x	1.7	x	x
CCOC(=O)N1CCN(C(=O)c2ccc3c(c2)sc2nc(-c4ccc(OC)cc4)cn23)CC1	2	2	0.081	3	x
COc1ccc(Cc2nnc3c4cnn(C)c4ncn23)cc1	3	7	-7.4*	6	0.54
C=CCn1c(CSCc2ccc(C)cc2)nnc1SCC(=O)NCc1ccccc1	x	x	2.1*	x	x
CSCCC(Nc1ncnc2ccc(Br)cc12)C(=O)O (configuration not stated)	-1	-5	-0.32	19*	0.082
CCOC(=O)c1c(C)[nH]c(C)c1C(=O)CSc1ncccn1	x	x	-0.11	x	x
N#CC(C(=O)c1ccco1)c1ccccn1 (configuration not stated)	-5	-1	0.54	13	0.53
CCOC(=O)C(NC(C)=O)(OCc1ccc(F)cc1)C(F)(F)F (configuration not stated)	0	0	0.63	4	-5.7*
COc1ccc(-n2c(Cc3cccn3C)nnc2SCC(=O)Nc2ccccc2OC)cc1	-3	-2	0.88	4	0.56
Cn1c(C(=O)Nc2ccc3c(c2)OCCO3)cc2c(=O)n(C)c3ccccc3c21	5	3	-0.25	-2	-4.5*
CCCc1nc2oc3c(NCCN(C)C)ncnc3c2c2c1CCCC2	-6	2	-0.93	-14	3.2*
CCn1cc(C(=O)Nn2cnnc2)c(=O)c2ccc(C)nc21	7	20*	x	4	-0.48
CCC(=O)Nc1ccc2oc(-c3cccc(C)c3)nc2c1	7	-1	-0.32	4	-3.4*
Cc1nn(-c2ccccc2)c2sc(C(=O)OCN3C(=O)c4ccccc4C3=O)cc12	10	10	-0.017	4	5.3*
